Assay results reported in ChEMBL document CHEMBL1157539, “Thousands of chemical starting points for antimalarial lead identification” (Nature, 2010).

The molecules below were run on Plasmodium falciparum (assay: GSK_TCMDC: Inhibition of Plasmodium falciparum 3D7 in whole red blood cells, using parasite LDH activity as an index of growth. Test compounds present at 2uM).
Format: functional

Structure (SMILES)	Inhibition
Cc1cc(NCCc2ccccc2)nc(NC(=N)Nc2cccc(Cl)c2)n1	100%
O=C(O)C(F)(F)F.O=C1CCCN1CCCNCc1ccc(-c2ccc(-c3nc4cc(C(F)(F)F)ccc4[nH]3)cc2)cc1	100%
COc1ccc(N2CCN(CCCCNC(=O)c3ccc(/C=C/c4ccc(Cl)c(Cl)c4)cc3)CC2)c(OC)c1	100%
O=C(Nc1ccc(Cl)cc1)c1ccc(CN2CCCN(Cc3cccc(Cl)c3)CC2)cc1.O=C(O)C(F)(F)F	96%
Cc1c(Cl)ccc2c(C(=O)Nc3ccncc3)cc(-c3cccnc3)nc12	99%
Cc1cccc2nc(-c3ccc(-c4ccc(NC(=O)NCc5cccc(F)c5)cc4)s3)[nH]c12	100%
COC(=O)c1cccc(CNCc2ccc(-c3ccc(-c4nc5cccc(C)c5[nH]4)cc3)cc2)c1.O=C(O)C(F)(F)F	100%
Cc1cc(CN2CCCN(c3ccc4c(c3)CCN(Cc3ccc(-c5ncc[nH]5)cc3)CC4)CC2)n(C)n1	86%
CCOc1ccc(S(=O)(=O)N(C)c2ccc(OCC(=O)Nc3nccs3)cc2)cc1	95%
O=C(Nc1ccccc1O)C1CCN(c2ncnc3cc(-c4ccc(F)cc4)sc23)CC1	97%
Clc1ccc(OCc2ccccc2)c(-c2nc(-c3nc4ncc(Br)cc4[nH]3)cs2)c1	100%
CC(C)(C)CNCC(C)(C)c1nc(-c2ccc(Cl)c(O)c2)c(-c2ccncc2)[nH]1.Cl	100%
CCCCN1Cc2c(n(CC(=O)Nc3ccccc3)c3cc(-c4ccccc4)nn3c2=O)C1=O	92%
CCCN(CCC)C(=S)N/N=C1/C(=O)Nc2ccccc21	97%
O=C(NC(c1ccccc1)c1ccccc1)C(c1cc2ccccc2o1)N1CCN(C(c2ccccc2)c2ccccc2)CC1 (centres undefined)	95%
O=C(Nc1ccc(Cl)cc1)Nc1cccc(-c2ccc(-c3nc4ccccc4[nH]3)cc2)c1	87%
Br.CC(=O)CSC(C=Cc1ccc(N(C)C)cc1)=Nc1ccccc1	81%
Cc1ccc(Cn2nc(N3CCNCC3)ccc2=O)cc1NC(=O)Nc1ccc(-c2ccccc2)cc1.O=C(O)C(F)(F)F	94%
COc1ccc(C2CC(c3cccs3)=NN2C(=O)COc2cccc3c2CCCC3O)cc1OC (centres undefined)	93%
CCCCn1c(Sc2ccc(C#N)c([N+](=O)[O-])c2)nnc1-c1cccc(Cl)c1	96%

Structure (SMILES)	Inhibition
CC(C)NCc1ccc(-c2ccc(-c3nc4cc(C(F)(F)F)ccc4[nH]3)cc2)cc1.O=C(O)C(F)(F)F	100%
C=CCOC(=O)N1CCC(CNCc2cccc(-c3ccc(-c4nc5cc(C(F)(F)F)ccc5[nH]4)cc3)c2)C1.O=C(O)C(F)(F)F (centres undefined)	100%
CC12CN3CC(C)(CN(C1)C3c1cc(Br)ccc1O)C2O (centres undefined)	98%
N#CCCN1CCN(Cc2cccc(-c3ccc(-c4nc5cc(F)ccc5[nH]4)cc3)c2)CC1.O=C(O)C(F)(F)F	100%
CCNc1cc(C(=O)N[C@@H](Cc2ccccc2)[C@H](O)CNC2(CC)CC2)cc(N2CCCCS2(=O)=O)c1.Cl	97%
Cc1ccc(-c2nnc(Nc3ccc(OCC(N)=O)cc3)c3ccccc23)cc1S(=O)(=O)NCC1CCCO1 (centres undefined)	92%
O=C(NC1CCN(CCCc2ccccc2)CC1)c1ccc(-c2cccc(C(F)(F)F)c2)s1.O=C(O)C(F)(F)F	95%
O=[N+]([O-])c1cccc(/C=N/Nc2ccnc3ccc(C(F)(F)F)cc23)c1	96%
CCCCCCc1cc(Oc2c(I)cc(C[C@H](N)C(=O)O)cc2I)ccc1O	97%
CN(c1ccc2c(c1)nc(Nc1ccc(Cl)cc1)n2C)c1ccnc(Nc2ccc(CS(C)(=O)=O)cc2)n1.Cl	97%
COc1ccc(-c2ccc(NC(=O)c3cccc(C#N)c3)cc2)cc1CN1CCCN(C)CC1.O=C(O)C(F)(F)F	100%
Clc1cc(Nc2ccnc3ccc(Br)cc23)ccc1Oc1ccc(Cl)c2ccccc12	99%
O=C(/C=C/c1ccc(Cl)c(Cl)c1)NCCCCCN1CCC(NC(=O)Nc2ccc(OC(F)F)cc2)CC1	100%
CC(ON1C(N)=NC(N)=NC1(C)C)c1ccccc1 (centres undefined)	96%
C[C@@H](C(=O)N1CCOCC1)N1CC[C@H](NS(=O)(=O)c2ccc3ccnc(N)c3c2)C1=O.O=CO	84%
Cc1cc(Nc2cccc(C(F)(F)F)c2)nc(Nc2cccc(C(F)(F)F)c2)n1	100%
CCN(CC)CCN(Cc1ccc(-c2ccc(C(F)(F)F)cc2)cc1)C(=O)Cn1c(CCc2cc(F)c(F)c(F)c2)nc(=O)c2ccccc21.O=C(O)C(O)C(O)C(=O)O	100%
O=C(CC1NC(=O)c2ccccc21)Nc1ccc(-c2ccc(-c3nc4cc(C(F)(F)F)ccc4[nH]3)cc2)cc1 (centres undefined)	87%
COc1ccc2nccc([C@@H](O)CN3CCC(NC(=O)C(c4cc5ccccc5o4)N4CCN(C(c5ccccc5)c5ccccc5)CC4)CC3)c2c1 (some centres undefined)	100%
